Assay results taken from PubChem BioAssay (NCI).
Compounds without any hit were thinned out: in the full panel of roughly 79,000, 15% have a hit. Values without a mark were called inactive. Active and inactive are the calls of the source. Cut-off read from the data, not from the text of the source: active = growth inhibition above about 70%; inactive = the rest.

Assays:
[1] = NCI Yeast Anticancer Drug Screen. Data for the rad50 strain (AID 155);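 note: 0% = growth of vehicle-only cultures of the same strain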; conditions: S. cerevisiae rad50 strain growth inhibition, hits give high values
Procedure, shortened: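 DNA repair mutant yeast, compound exposure, growth read-out; inhibition is taken relative to vehicle.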

[2] = NCI Yeast Anticancer Drug Screen. Data for the mec2-1 strain (AID 157); conditions: S. cerevisiae mec2-1 strain, hits give high values
Procedure, shortened: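 Using mec2-1 yeast: add compound, measure growth, express inhibition versus vehicle-treated cultures.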

[3] = NCI Yeast Anticancer Drug Screen. Data for the sgs1 mgt1 strain (AID 161);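 note: 0% = growth of cultures given vehicle only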; conditions: S. cerevisiae sgs1 mgt1 strain, hits give high values
Procedure, shortened: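 Percent growth inhibition was derived by comparing compound-exposed mutant yeast with vehicle-exposed cultures. The strain carries alterations in DNA damage repair.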

[4] = NCI Yeast Anticancer Drug Screen. Data for the cln2 rad14 strain (AID 165);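 note: 0% = growth equal to vehicle treated cultures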; conditions: S. cerevisiae cln2 rad14 strain, hits give high values
Procedure, shortened: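 Yeast strain cln2 rad14, bearing defects in cell cycle control and DNA repair, serves as the test system; values reflect growth inhibition compared with vehicle.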

[5] = NCI Yeast Anticancer Drug Screen. Data for the bub3 strain (AID 167); conditions: S. cerevisiae bub3 mutant strain, hits give high values
Procedure, shortened: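 In this screen, a yeast mutant lacking normal mitotic checkpoint function is challenged with compound. Relative growth versus vehicle gives the inhibition value.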

[6] = NCI Yeast Anticancer Drug Screen. Data for the mlh1 rad18 strain (AID 175); conditions: S. cerevisiae mlh1 rad18 strain growth inhibition, hits give high values
Procedure, shortened: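 Steps: expose repair-defective yeast to compound; measure growth; express inhibition against vehicle-treated controls.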

[7] = at 5.0 µM (retest, dose inferred, filed as 0.5)
[8] = at 50.0 µM (retest, dose inferred, filed as 5.0)

| Compound | growth inhibition [1, 7] | growth inhibition [1, 8] | growth inhibition ([1]; at 50.0 µM) | growth inhibition [2, 7] | growth inhibition [2, 8] | growth inhibition ([2]; at 50.0 µM) | growth inhibition [3, 7] | growth inhibition [3, 8] | growth inhibition ([3]; at 50.0 µM) | growth inhibition [4, 7] | growth inhibition [4, 8] | growth inhibition ([4]; at 50.0 µM) | growth inhibition [5, 7] | growth inhibition [5, 8] | growth inhibition ([5]; at 50.0 µM) | growth inhibition [6, 7] | growth inhibition [6, 8] | growth inhibition ([6]; at 50.0 µM) |
| --- | --- | --- | --- | --- | --- | --- | --- | --- | --- | --- | --- | --- | --- | --- | --- | --- | --- | --- |
| O=C(C=P(c1ccccc1)(c1ccccc1)c1ccccc1)CC(=S)CC(=O)C=P(c1ccccc1)(c1ccccc1)c1ccccc1 | 31% | 71% (active) | 97.3% (active) | 18% | 69% | 97.8% (active) | 24% | 85% (active) | 97.8% (active) | -3% | 61% | 96.2% (active) | 9% | 88% (active) | 95.9% (active) | 8% | 77% (active) | 95.2% (active) |
| CCCCCCC(C)c1ccccc1O (configuration not stated) (tested in a mixture with another compound) | 25% | 96% (active) | 92.2% (active) | 24% | 100% (active) | 94% (active) | 25% | 100% (active) | 94% (active) | 25% | 100% (active) | 93.6% (active) | 37% | 99% (active) | 93% (active) | 38% | 99% (active) | 92.2% (active) |
| O=[N+]([O-])c1ccc(N/N=C/COCCO)c([N+](=O)[O-])c1 | 2% | 20% | 37.4% | 9% | 11% | 11.8% | 0% | 62% | 23.1% | 4% | 2% | -24.2% | -1% | 14% | 73.6% (active) | 1% | 8% | 62% |
| CC(=O)Nc1nnc(C)s1 | 0% | -3% | 4.25% | 0% | -3% | -11.8% | -2% | -5% | -4.4% | -3% | 6% | 13% | 1% | 1% | -19.3% | 1% | -3% | -18.8% |
| COc1cc(C(=O)NC(CCC(=O)O)C(=O)O)ccc1N(C)Cc1cnc2nc(N)nc(N)c2n1 (configuration not stated) | -4% | 66% | 89.8% (active) | -3% | 93% (active) | 97.2% (active) | -7% | 44% | 83.8% (active) | 2% | -10% | -21.4% | -6% | -6% | 40.4% | -51% | 29% | 74.1% (active) |
| CCS(=O)(=O)/C=C(\C#Cc1ccccc1)c1ccccc1 | 9% | 84% (active) | 79.2% (active) | -1% | 95% (active) | 82.4% (active) | 5% | 90% (active) | 83.7% (active) | 12% | 81% (active) | 80.3% (active) | 11% | 99% (active) | 87.5% (active) | 6% | 94% (active) | 92.2% (active) |
| OCCCNc1nc2ccc(Cl)cc2c2ccccc12 | 7% | 5% | 23.6% | 2% | 2% | 12.4% | 6% | 3% | 25.7% | 5% | 1% | 2.7% | -3% | -4% | 23.8% | -1% | 5% | 70.5% (active) |
| CCC1OC(OC)C=CC1=O (configuration not stated) | -1% | -8% | 90% (active) | -10% | -25% | 94% (active) | -14% | -19% | 90.2% (active) | 18% | 15% | 90.5% (active) | -6% | -15% | 90.3% (active) | -16% | -30% | 91.8% (active) |
| O=C(Nc1c(Cl)cccc1Cl)OCCOc1ccc(Cl)cc1Cl | 44% | 73% (active) | 88.5% (active) | 36% | 57% | 90.8% (active) | 47% | 58% | 91.2% (active) | 34% | 61% | 88.2% (active) | 38% | 71% (active) | 90.7% (active) | 55% | 80% (active) | 90% (active) |
